This is an account of results in PubChem BioAssay (NCATS).

Structures are written as SMILES. “And” between values parts separate entries of the source, which are not always exact repeats. Equal values may be shown once. Records with an inconclusive call do not appear. The source made the active and inactive calls. Unless noted, the call rests on the fitted dose curve; in most records, active means well fitted curve in the direction sought with a large enough effect; inconclusive means small, poorly fitted or top-dose-only effect, or another doubt; inactive means no such curve, though single readings can be large; an effect the other way counts as inactive or inconclusive.

Assay [1] in a line: qHTS Assay for Identifying Gametocytocidal Compounds (AID 743244). Further: potency means the concentration at half of the fitted maximal effect.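 On max response: on the % scale 0 is the no-effect control and ±100 the full control effect; actives lower the fluorescent signal which means gametocytes are killed.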 As to conditions: P. falciparum 3D7 stage III-V gametocytes, alamarBlue, 72 h; max response: stronger effect = lower value. The method in brief:
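Fluorescence at Ex 525/Em 598 nm, recorded 24 h after alamarBlue addition, reports residual metabolic activity of 3D7 gametocytes (stages III–V) following 72 h compound exposure at 37 °C, 5% CO2.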

A short description of assay [2]: qHTS profiling for inhibitors of Plasmodium falciparum (3D7) proliferation (AID 743322; call rule not given here;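 further: infected erythrocytes exposed to compound for 72 h before lysis; 100% = DMSO vehicle wells and 0% = 0.29 µM artemisinin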). As to conditions: P. falciparum 3D7 proliferation; at 28.7 µM (top of the series) unless noted. The method in brief: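 Parasite DNA was quantified by SYBR Green I fluorescence (ex 485, em 535 nm) after overnight lysis in saponin/Triton buffer at room temperature. Cultures at 0.3% parasitemia and 2.5% hematocrit were first exposed to compound for 72 h at 37 C; signals were normalised to artemisinin (0.29 uM) and vehicle wells.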

Assay [3] can be described thus: qHTS profiling for inhibitors of Plasmodium falciparum (DD2) proliferation (AID 743323; call rule not given here). As to conditions: lower = more inhibition; at 28.7 µM (top of the series) unless noted. The method in brief: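 SYBR Green fluorescence (ex 485, em 535 nm) of lysed cultures gives parasite DNA content; wells normalized to artemisinin (0.29 uM) and DMSO controls. Infected red cells: 0.3% parasitemia, 2.5% hematocrit, 72 h, 37 C.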

Assay [4] in a line: qHTS profiling for inhibitors of Plasmodium falciparum (HB3) proliferation (AID 743324).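 Further: 100% = DMSO vehicle wells and 0% = artemisinin-treated control wells.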 As to conditions: Plasmodium falciparum HB3 blood-stage proliferation; at 28.7 µM (top of the series) unless noted. The method in brief:
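SYBR Green fluorescence (485 ex/535 em) of lysed cultures, incubated overnight at room temperature in the dark, quantifies parasite DNA. Infected erythrocytes at 0.3% parasitemia and 2.5% hematocrit were exposed 72 h; values normalized to DMSO and 0.29 uM artemisinin controls.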

A short description of assay [5]: qHTS assay to identify small molecule inhibitors of chordoma cells - UCH-1 (AID 1259355). Further: on the % scale 0 is the no-effect control and ±100 the full control effect; nearly all actives have a fitted effect of over 55% in size. The method in brief:
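Screening used approved and investigational drugs in 15-point titration against 800 seeded cells per well. A fixed combination of auranofin with camptothecin, doxorubicin, rubitecan and topotecan followed compound addition, and growth was scored by CellTiter-Glo after 48hr.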

Assay [6] can be described thus: qHTS assay to identify small molecule inhibitors of chordoma cells - UCH-2 (AID 1259356). Further: on the % scale 0 is the no-effect control and ±100 the full control effect.

Take `Cc1c(N)nc([C@H](CC(N)=O)NC[C@H](N)C(N)=O)nc1C(=O)N[C@H](C(=O)N[C@H](C)[C@@H](O)[C@H](C)C(=O)N[C@H](C(=O)NCCc1nc(-c2nc(C(=O)NCCCCN=C(N)N)cs2)cs1)[C@@H](C)O)[C@@H](O[C@@H]1O[C@@H](CO)[C@@H](O)[C@H](O)[C@@H]1O[C@H]1O[C@H](CO)[C@@H](O)[C@H](OC(N)=O)[C@@H]1O)c1cnc[nH]1`: the max response in assay [1] is -1.54% (inactive) and 0.24% (inactive). For the same compound, the remaining parasite growth % (stronger effect = lower value) in assay [2] is 83.7%. Moreover, the activity, percent of control in assay [3] came to 82.1%. For the same compound, the remaining proliferation (% of control), lower = more inhibition in assay [4] was found to be 67.1%. Moreover, the Potency entry in assay [5] and in assay [6] was “inactive” each time.

As to `COc1cc(S(C)=O)ccc1-c1nc2ncccc2[nH]1` (stereo unspecified), in assay [1], the max response is 11.9% (inactive). Moreover, the Potency entry in assay [5] and in assay [6] was “inactive” throughout.

Consider `CO[C@H]1O[C@@H]2O[C@@]3(C)CC[C@H]4[C@H](C)CC[C@@H]([C@H]1C)[C@@]24OO3`, for which the Potency in assay [1] was 83.3 nM (active). The remaining parasite growth % (stronger effect = lower value) in assay [2] was -0.372% [at 57.5 µM]. In addition, in assay [3], the activity, percent of control was -0.375% [at 57.5 µM]. The same compound displayed a remaining proliferation (% of control), lower = more inhibition in assay [4] of 0.0422% [at 57.5 µM]. The Potency result in assay [5] and in assay [6] was “inactive” throughout.

Consider `CCCCC[C@H](O)/C=C/[C@H]1[C@H](O)CC(=O)[C@@H]1CCCCCCC(=O)O`, for which the max response in assay [1] was -10.5% (inactive). Also, the Potency result in assay [5] and in assay [6] was “inactive” each time.

`O=C(O)CCC/C=C\C[C@@H]1[C@@H](/C=C/[C@@H](O)COc2cccc(C(F)(F)F)c2)[C@H](O)C[C@@H]1O`: the max response in assay [1] is 7.42% (inactive). For the same compound, the Potency result in assay [5] and in assay [6] was “inactive” each time.

In the case of `CC1=C(/C=C/C(C)=C/C=C/C(C)=C/C(=O)Oc2c(C)c(C)c3c(c2C)CC[C@@](C)(CCC[C@H](C)CCC[C@H](C)CCCC(C)C)O3)C(C)(C)CCC1`, the max response in assay [1] was 0.0927% (inactive). Moreover, the Potency result in assay [5] and in assay [6] was “inactive” each time.

With `CC12CCC(C1)C(C)(C)C2=O` (stereo unspecified), the max response in assay [1] was -0.872% (inactive). In addition, the Potency entry in assay [5] and in assay [6] was “inactive” throughout.

As for `C=C1[C@@H]2CC[C@@H](C2)C1(C)C`, in assay [1], the max response is -12.4% (inactive). Besides, the Potency result in assay [5] and in assay [6] was “inactive” each time.

As to `CN(C)C=Nc1c(I)cc(I)c(CCC(=O)O)c1I`, the max response in assay [1] was 14.5% (inactive). The Potency result in assay [5] and in assay [6] was “inactive” each time.

As to `CO[C@H]1C[C@H](O[C@@H]2/C(C)=C/C[C@@H]3C[C@@H](C[C@]4(CC[C@H](C)[C@@H](C5CCCCC5)O4)O3)OC(=O)[C@@H]3C=C(C)/C(=N/O)[C@H]4OC/C(=C\C=C\[C@@H]2C)[C@]43O)O[C@@H](C)[C@@H]1O`, the max response in assay [1] is -14.2% (inactive). The Potency entry in assay [5] and in assay [6] was “inactive” in each case.

For the compound `CO/N=C(\C(=O)N[C@@H]1C(=O)N2C(C(=O)[O-])=C(C[n+]3ccc(N)n3CCO)CS[C@H]12)c1csc(N)n1`, the max response in assay [1] was -6.21% (inactive). Moreover, the Potency result in assay [5] and in assay [6] was “inactive” in each case.

In the case of `COc1ccccc1N1CCN(CCCC(=O)c2ccc(F)cc2)CC1`, in assay [1], the max response was 18% (inactive). In addition, the Potency entry in assay [5] and in assay [6] was “inactive” each time.

Regarding `CCN(CC)CCOCCOC(=O)C(CC)(CC)c1ccccc1`, the remaining parasite growth % (stronger effect = lower value) in assay [2] is 90.6%. For the same compound, the activity, percent of control in assay [3] was 50.9%. Also, the remaining proliferation (% of control), lower = more inhibition in assay [4] is 65.7%. The Potency result in assay [5] and in assay [6] was “inactive” in each case.

As to `CC(=C\c1ccccc1)/C=C1/SC(=S)N(CC(=O)O)C1=O`, the max response in assay [1] was 8.93% (inactive). Moreover, the Potency entry in assay [5] and in assay [6] was “inactive” throughout.

Turning to `CN[C@@H]1[C@H](O[C@H]2[C@H](O[C@H]3[C@H](O)[C@@H](O)[C@H](N=C(N)N)[C@@H](O)[C@@H]3N=C(N)N)O[C@@H](C)[C@]2(O)C=O)O[C@@H](CO)[C@H](O)[C@H]1O`, the max response in assay [1] is 14.8% (inactive). For the same compound, the Potency result in assay [5] and in assay [6] was “inactive” each time.

Consider `CC(CCc1ccc(O)cc1)NCC(O)c1ccc(O)cc1` (stereo unspecified), for which, in assay [1], the max response is 16.5% (inactive). Also, the Potency result in assay [5] and in assay [6] was “inactive” each time.
